Source: PubChem BioAssay
PINK1 modulator: PINK1 expression modulation; PINK1 immunofluorescence, high-content cytometry, 24 h; Potency, µM (highest dose often 76.6 µM), actives largely listed as activators; actives 0.2% (n = 410,000); AID 624263; active = well fitted activation curve with a large enough effect; inconclusive = small, poorly fitted or top-dose-only effect; cell line not stated here; note: nearly all actives have a fitted effect of over 65% in size
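Fluorescence from anti-PINK1 antibody, together with nuclear and cell stains, was scanned on a laser-scanning cytometer. Before staining, stable-line cells were incubated 24 hours with compounds at 5 concentrations; primary antibody 12 h at 10 degrees C.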
Menin-MLL TR inh: inhibitors of human menin-MLL interaction, mutant MLL peptide. O00255. AID 1768. Menin + Texas Red MLL mutant peptide, fluorescence polarization. Potency, µM (doses to about 61.6 µM), usual class: inhibitors. actives 0.23% (n = 270,000); active = well fitted inhibition curve with a large enough effect in the polarisation, with a control signal flat, not every such curve was filed as active; inconclusive = small, poorly fitted or top-dose-only effect, or effect the other way, or a change in a side signal; inactive = no such curve, though single readings can be large or run the other way; the % refers to the polarisation
Target sequence (O00255 whole entry, looked up): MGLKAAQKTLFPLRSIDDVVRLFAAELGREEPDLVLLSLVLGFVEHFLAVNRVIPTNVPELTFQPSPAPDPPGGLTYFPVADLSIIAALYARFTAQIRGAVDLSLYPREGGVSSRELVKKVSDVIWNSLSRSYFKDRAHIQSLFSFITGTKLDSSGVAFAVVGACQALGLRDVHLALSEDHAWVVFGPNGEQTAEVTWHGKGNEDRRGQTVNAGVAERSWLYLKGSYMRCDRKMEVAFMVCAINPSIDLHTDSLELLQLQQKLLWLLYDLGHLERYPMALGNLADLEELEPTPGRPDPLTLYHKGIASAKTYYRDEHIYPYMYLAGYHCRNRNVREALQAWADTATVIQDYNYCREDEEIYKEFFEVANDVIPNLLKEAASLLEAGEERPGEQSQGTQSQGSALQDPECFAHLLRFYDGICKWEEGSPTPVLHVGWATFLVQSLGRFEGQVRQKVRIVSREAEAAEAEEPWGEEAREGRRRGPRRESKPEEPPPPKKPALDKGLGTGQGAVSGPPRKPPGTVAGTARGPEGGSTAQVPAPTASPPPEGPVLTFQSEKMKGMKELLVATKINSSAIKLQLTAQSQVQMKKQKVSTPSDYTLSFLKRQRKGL
MLL CXXC-DNA inh: blocks binding of human MLL CXXC domain to DNA. AID 2662. Potency, µM (series often up to 115 µM), actives largely listed as inhibitors. actives 0.037% (n = 290,000). MLL-CXXC / FITC-HOXA9 DNA fluorescence polarization. Q03164; active = well fitted inhibition curve with a large enough effect in the polarisation, with a control signal flat, not every such curve was filed as active; inconclusive = small, poorly fitted or top-dose-only effect, or effect the other way, or a change in a side signal; inactive = no such curve, though single readings can be large or run the other way; the % refers to the polarisation
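Steps: dispense CXXC domain solution (7 uM) → pin compounds or unlabeled HOX-A9 DNA control → 5 min ambient → add FLSN-HOX-A9 solution (50 nM) → spin → 30 min ambient → fluorescence polarization. Tris pH 7.5/NaCl/DTT/BSA buffer.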
Epigenetic reg: epigenetic control regulation, reporter derepression. murine LDR cells, GFP reporter derepression, 30 h. Potency, µM (series often up to 53.9 µM), hits mostly activators. actives 0.2% (n = 280,000). AID 1865; active = well fitted activation curve with a large enough effect; inconclusive = small, poorly fitted or top-dose-only effect; note: nearly all actives have a fitted effect of over 60% in size
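GFP-positive cell count by laser-scanning cytometry (objects 20–120 um) after 30 h, 37 C compound exposure of murine LDR cells; reporter is CMV-GFP integrated at a silenced locus, inducible by HDAC or DNMT inhibitors.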
Menin-MLL FL inh: inhibitors of human menin-MLL interaction, wild-type MLL peptide | FP activity change, % at 61.4 µM | Fluorescence polarization, fluorescein-MLL peptide displacement from menin | 290,000 tested, under 10 active; active = well fitted curve in the direction sought with a large enough effect in the polarisation, not every such curve was filed as active; inconclusive = small, poorly fitted or top-dose-only effect, or effect the other way, or a change in a side signal; inactive = no such curve, though single readings can be large or run the other way; the % refers to the polarisation
ClpP mod: qHTS Assay for Activators of ClpP; ATP-dependent Clp protease proteolytic subunit (Bacillus subtilis (strain 168)), P80244; purified B. subtilis ClpP, FRET peptide cleavage, 20 min; AID 651965, 2013; actives 1.9% (n = 340,000); Potency, µM (series often up to 57.5 µM); active = well fitted falling curve with a large enough effect; inconclusive = small, poorly fitted or top-dose-only effect; inactive = no such curve, though single readings can be large or run the other way; note: the source files actives as falling curves though it sought activators and does not explain the sign; nearly all actives have a fitted effect of over 65% in size
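Buffer: 100 mM Tris/HCl pH8, 100 mM KCl, 0.05% low protease BSA, 2.5% glycerol, 0.01% Tween-20. ClpP 10 microg/mL final; 20 min RT; delta FRET normalized to ADEP and DMSO controls.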
Numbers stand for hits; 0 = inactive; ? = inconclusive; - = no result given; [ ] = dose if it differs, or a comment. This is a sample that favours compounds with a hit; in the whole collection about 1.9% have one here.

SMILES	PINK1 modulator	Menin-MLL TR inh	MLL CXXC-DNA inh	Epigenetic reg	Menin-MLL FL inh	ClpP mod
O=C(NCCc1cccs1)c1ccc(Cn2c(SCc3ccc(F)cc3)nc3cccnc32)cc1	0	-	-	0	-	25µM
CCN(Cc1ccncc1)Cc1ccc2c(c1)CN(C(=O)c1cccc3c(C)c(C)[nH]c13)CCO2	0	-	-	-	-	-
CC(C)n1cc(CN2CCC(Oc3ccc(C(=O)N4CCCCC4)cc3)CC2)cn1	0	-	0	-	-	22.4µM
C/C(=N\NC(=O)C(C)Oc1ccc([N+](=O)[O-])cc1)c1ccccn1 (configuration not stated)	0	0	0	16µM	0	0
Cc1ccc(-c2cc(C(=O)N(C)CC(=O)Nc3ccccc3Br)c3ccccc3n2)o1	0	-	-	-	-	25µM
COc1ccc(-n2c(=O)c(-c3cccs3)nc3cnc(Nc4ccccc4)nc32)cc1	4.47µM	0	-	-	?	-
O=C(CN1CCN(Cc2ccc(F)cc2)CC1)NCCc1ccccc1	0	0	0	-	0	0
CCCCS(=O)(=O)CC(O)CSc1nc(-c2ccc(C)cc2)cc(-c2ccccc2)c1C#N (configuration not stated)	0	-	-	0	-	3.55µM
Nc1c(Cl)cc(Cl)cc1C(=O)OCC(=O)N1CCCC1=O	0	-	-	-	-	-
COC1=C2C[C@H](C)C[C@H](OC)[C@@H](O)[C@@H](C)C=C(C)[C@H](OC(N)=O)[C@@H](OC)C=CC=C(C)C(=O)NC(=CC1=O)C2=O	0	-	-	-	-	0
CCCCc1nc2c(c3c1C[C@H](C)OC3)CN(S(=O)(=O)c1ccc(NC(C)=O)cc1)CC2	-	0[11.7 µM]	-	-	0[11.7 µM]	-
CCOCCCNC(=O)c1ccc2c(c1)NC(=O)C(CS(=O)(=O)Cc1ccc(F)cc1Cl)N2 (configuration not stated)	0	-	-	0	-	7.08µM
Cc1ccc(NC(=O)Cn2c(=O)n(Cc3nc(C)no3)c(=O)c3cc4c(cc32)OCO4)c(C)c1	0	-	-	0	-	22µM
O=C(c1ccc2c(c1)OCO2)N1CCOc2ccc(CN3CCC(Oc4cccnc4)CC3)cc2C1	0	-	-	-	-	-
N#C/C(=C/c1ccc(N2CCOCC2)o1)c1nc2ccccc2[nH]1	25µM	0	?	16µM	?	0
O=S(=O)(NCCNCC=Cc1ccc(Br)cc1)c1cccc2cnccc12	0	-	-	-	-	0
Nn1c(SCC(=O)NCc2ccccc2)nnc1C1CC1	5.01µM	0	0	0	0	0
CCOc1ccc(/C=C/c2cc[n+](C)c3ccccc23)cc1OCC	0	-	-	-	-	0
Cn1c(/C(C#N)=C(\O)c2cccc(F)c2)nc2ccccc21	0	0	0	-	0	0
CC1(C)CC(NC(=S)NC2CC2)CC(C)(C)N1	0	0	0	0	0	35µM
CCOC(=O)C(=O)N=Nc1c(O)[nH]c2ccccc12	0	0	0	0	0	22µM
C=CCn1c(CCC(=O)O)ccc1-c1ccc(OC)cc1	-	0	0	0	0	?
N#Cc1ccc(C23CC4CC(CC(C4)C2)C3)[nH]c1=O	0	0	0	0	0	16µM
Cc1cc(C)c(C#N)c(N2CCCC2)n1	0	0	0	0	0	3.5µM
Cn1c(=O)c2nc(-c3ccccc3)c(-c3ccccc3)nc2n(C)c1=O	0	-	-	-	-	0
SMILES	PINK1 modulator	Menin-MLL TR inh	MLL CXXC-DNA inh	Epigenetic reg	Menin-MLL FL inh	ClpP mod
Cc1cc(N)n2ncc(-c3ccc(Cl)cc3)c2n1	0	?	0	0	0	22µM
CCCCc1nc2c(c3c1C[C@H](C)OC3)CN(S(=O)(=O)c1ccc3c(c1)OCCN3C)CC2	-	0[11.7 µM]	-	-	0[11.7 µM]	-
Fc1ccc(CNc2nc(-c3ccco3)cc(C(F)(F)F)n2)cc1	0	0	0	0	0	25µM
O=C(O)c1ccc2cc[nH]c2c1	0	0	0	0	0	15.8µM
CCn1c(=NC(=O)c2ccc(S(=O)(=O)N3CCOCC3)cc2)sc2cccc(OC)c21	0	0	0	0	0	31.6µM
COC(=O)c1coc(-c2ccc(OC)cc2)c1C(=O)OC	0	0	0	0	0	32µM
COC(=O)Cc1[nH]nc2c1C(C1C=CCCC1)C(C#N)=C(N)O2 (configuration not stated)	0	0	0	0	0	7.1µM
Cn1nc(-c2ccc(F)cc2)nc2c(=O)n(C)c(=O)nc1-2	0	-	-	-	-	0
O=C(NN1CCOCC1)c1cc(-c2ccccc2)nc2ccccc12	0	0	0	0	0	0
Cc1ccc(S(=O)(=O)N(C)CCCN(C)c2nc(-c3cccs3)nc3ccccc23)cc1	0	-	-	-	-	?
Nc1c(C(=O)Nc2ccccc2)sc2nc(N3CCOCC3)c3c(c12)CCCC3	0	-	-	-	-	0
Cc1cc(C)cc(N(CC(=O)N/N=C/c2ccncc2)S(=O)(=O)c2ccccc2)c1	0	0	0	0	0	6.3µM
CCc1ccc(-n2nc(CO)c(C(=O)NCCOC)n2)cc1	0	-	-	0	-	12.6µM
CCS(=O)(=O)Nc1cc(C(=O)N2CCCN(C=O)CC2)c2c(c1)nc(-c1ccccc1)n2C	0	-	-	-	-	-
Cc1ccccc1OCCSc1nc2ccc(NC(=O)c3ccccc3)cc2s1	0	-	-	0	-	0
Cc1cc(C)n2nc(SCc3ncc(-c4ccccc4)o3)nc2n1	0	0	0	0	0	?
O=C(Nc1nncs1)C1CCCC1	0	-	-	-	-	0
COc1ccc(/C=N/Nc2nnc(-c3ccccc3)c(=O)[nH]2)cc1	0	0	0	0	0	25.1µM
O=C(NCc1cccs1)c1ccc(CSc2nc3ccncc3n2Cc2ccccc2F)cc1	0	-	-	0	-	0
O=C(CN1CCC(n2nnc3cc(F)ccc32)CC1)Nc1ccc2c(c1)CCC2	0	0	0	0	0	14µM
COc1cc(OC)c2nc(-c3cc4c(c(OC)c3)OCCN(C(=O)C(C)c3n[nH]c(=O)c5ccccc35)C4)cc(C)c2c1 (configuration not stated)	0	-	-	-	-	-
CCN(CC)C(=O)COc1ccc2c(c1)C(=O)CC(C)(C)O2	0	0	0	0	0	0
Cc1ccc2nc(-c3ccccc3)cc(C(=O)NCCCn3ccnc3)c2c1	0	0	0	0	0	15.8µM
O=Nc1ccc(/C=C/c2ccnc3ccccc23)cc1	-	-	-	-	-	0
Cc1cccc(NC(=S)NNc2ncc(C(F)(F)F)cc2Cl)c1	20µM	0	0	0	0	0
O=C(c1cccc(NS(=O)(=O)c2ccc(F)c(F)c2)c1)N1CCN(C(c2ccccc2)c2ccccc2)CC1	0	0	0	0	0	32µM
Cc1nc2c(C(=O)NCc3ccco3)cnn2c(C)c1Cc1ccc(F)cc1Cl	0	?	0	0	0	31.6µM
